Results reported in PubChem BioAssay AID1159580 (chemical genetic matrix, 2015).
About 2,000 (36%) of roughly 5,500 compounds were called active. Roughly 18% stayed inconclusive and do not appear here. Cut-off read from the data, not from the text of the source: active = normalized growth mostly below about 0.91 (no sharp cut-off); inconclusive = no clear call, values can overlap the other calls; inactive = mostly above about 0.92. The list shows a part of the results.

Assay: chemical genetic growth profiling, strain panel (AID 1159580);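 note: tested at 20 µM; growth read once vehicle control cultures reached saturation at 30 °C; 1 = growth at the plate median or of vehicle wells; lower values mean less growth of the strain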
Settings: S. cerevisiae deletion strains, growth OD

Measured: normalized growth

O=C(O)C1CC(=O)N(Cc2ccccc2Cl)C1 (stereo not drawn)
inactive: locus YAL013W, strain DEP1, hits give low values 1.01 | locus YBR229C, strain ROT2, hits give low values 1 | locus YCL061C, strain MRC1, hits give low values 1.02 | locus YDL101C, strain DUN1, hits give low values 0.994 | locus YDL134C, strain PPH21, hits give low values 1.01 | locus YDR150W, strain NUM1, hits give low values 0.947 | locus YEL061C, strain CIN8, hits give low values 1.03 | locus YGR078C, strain PAC10, hits give low values 1.01 | locus YHR030C, strain SLT2, hits give low values 1.15 | locus YHR087W, strain rtc3, hits give low values 1.01 | locus YJR043C, strain POL32, hits give low values 0.966 | locus YJR075W, strain HOC1, hits give low values 1 | locus YLR039C, strain RIC1, hits give low values 1.04 | locus YLR058C, strain SHM2 (second series), hits give low values 1 | locus YLR085C, strain ARP6, hits give low values 1.04 | locus YLR262C, strain YPT6, hits give low values 1.01 | locus YML094W, strain GIM5, hits give low values 1.04 | locus YMR219W, strain ESC1, hits give low values 1.01 | locus YMR263W, strain SAP30, hits give low values 1.01 | locus YMR307W, strain GAS1, hits give low values 1.02 | locus YNL153C, strain GIM3, hits give low values 0.992 | locus YNL298W, strain CLA4 (second series), hits give low values 1.07 | locus YNL322C, strain KRE1, hits give low values 1.01 | locus YNR030W, strain Alg12, hits give low values 1.03 | locus YOL006C, strain TOP1, hits give low values 1.08 | locus YPL055C, strain LGE1, hits give low values 0.931 | locus YPL241C, strain CIN2, hits give low values 1.11 | locus YPR135W, strain CTF4, hits give low values 1.06
